Data as given in the supplement of paper PMC7366291.
Where a name gives a salt, the structure may show the parent alone. ± gives the standard deviation or the standard deviation of the averaged measurements.

Columns and labels:
Conditions in all cases: 25 µM; exposure: 24-48 hpf
[1] = system: Danio rerio Tg(wt1b:EGFP) embryo, pronephros; assay: glomerular separation, fold change vs DMSO control; higher = glomeruli further apart (abnormal)
How it was run: (§1)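 In HEPES-buffered E3 with 0.003% PTU and 0.5% DMSO, dechorionated Tg(wt1b:EGFP) zebrafish embryos were exposed to 25 μM compound from 24 to 48 hpf at 28.5°C. Pronephroi were then imaged dorsally at 470 nm in 10 z-slices, in 96-well plates filled with agarose. On maximum projections, a Fiji macro turned 16 manually placed reference points into distances and angles, and values more than 2 SD from the feature mean were excluded. Features are fold changes relative to the mean of DMSO-treated embryos from the same day.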

[2] = system: Danio rerio Tg(wt1b:EGFP) embryo, pronephros; assay: glomerular width (mean of left and right), fold change vs DMSO control; higher = wider glomerulus
How it was run: as §1

[3] = system: Danio rerio Tg(wt1b:EGFP) embryo, pronephros; assay: fraction of imaged embryos annotated as normal kidney; higher = less nephrotoxic; extreme values may be limits of the assay
How it was run: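 Tricaine-anaesthetised Tg(wt1b:EGFP) zebrafish larvae were oriented dorsally in agarose-filled 96-well plates, and their pronephroi were recorded by widefield fluorescence at 470 nm in 10 z-slices. Before this, the dechorionated embryos had been exposed in 12-well plates to 25 μM compound in 0.5% DMSO and 5 mM HEPES-buffered E3 with 0.003% PTU, from 24 to 48 hpf at 28.5°C. Maximum projections were annotated manually for each embryo, and the read-out is the fraction per treatment classed as normal kidney.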

[4] = system: Danio rerio Tg(wt1b:EGFP) embryo, pronephros; assay: pronephric angle neck segment to proximal convoluted tubule (mean of left and right), fold change vs DMSO control; higher = larger pronephric angle
How it was run: as §1

| Compound | glomerular separation [1] | glomerular width [2] | fraction of imaged embryos annotated as normal kidney [3] | pronephric angle neck segment [4] |
| --- | --- | --- | --- | --- |
| O=C1CN(/N=C/c2ccc([N+](=O)[O-])o2)C(=O)N1 [Nitrofurantoin] | 0.915 ± 0.35 | 1.04 ± 0.012 | 0.833 | 0.968 ± 0.015 |
| CC(C)(C)NC[C@H](O)COc1nsnc1N1CCOCC1 [Timolol maleate salt] | 0.812 ± 0.37 | 0.9995 ± 0.0057 | 0.833 | 0.9989 ± 0.0023 |
| COc1ccc(C(=O)CC(=O)c2ccc(C(C)(C)C)cc2)cc1 [Avobenzone] | 0.991 ± 0.29 | 1.05 ± 0.063 | 0.667 | 1.005 ± 0.0096 |
| CN(C(=O)C(Cl)Cl)c1ccc(OC(=O)c2ccco2)cc1 [Diloxanide furoate] | 2.17 ± 1 | 0.777 ± 0.037 | 0.25 | 1.25 ± 0.081 |
| O=C1C(CC[S+]([O-])c2ccccc2)C(=O)N(c2ccccc2)N1c1ccccc1 (stereo not drawn) [Sulfinpyrazone] | 1.21 ± 0.35 | 1.02 ± 0.03 | 0.833 | 1 ± 0.012 |
| Cc1cccc(C)c1NC(=O)C(C)N (stereo not drawn) [Tocainide hydrochloride] | 1.08 ± 0.37 | 0.975 ± 0.0083 | 1 | 0.941 ± 0.048 |
| C=CC(N)CCC(=O)O (stereo not drawn) [Vigabatrin hydrochloride] | 0.956 ± 0.33 | 1.129 ± 0.0097 | 0.917 | 1.05 ± 0.029 |
| OC(CCCN1CCCCC1)(c1ccccc1)c1ccccc1 [Diphenidol hydrochloride] | 0.854 ± 0.23 | 1.1 ± 0.11 | 0.833 | 1.06 ± 0.02 |
| CN1C(C)(C)CCCC1(C)C [Pempidine tartrate] | 0.75 ± 0.25 | 1 ± 0.032 | 0.833 | 1.02 ± 0.068 |
| CCCNC(C)C(=O)Nc1ccccc1C (stereo not drawn) [Prilocaine hydrochloride] | 1.28 ± 1.1 | 0.947 ± 0.032 | 0.75 | 1.02 ± 0.081 |
| CCCCC(=O)O[C@H]1CC[C@H]2[C@@H]3CCc4cc(O)ccc4[C@H]3CC[C@]12C [Estradiol Valerate] | 1.02 ± 0.37 | 0.925 ± 0.016 | 0.583 | 1.134 ± 0.0028 |
| CC(CNC1CCCCC1)OC(=O)c1ccccc1 (stereo not drawn) [Hexylcaine hydrochloride] | 0.859 ± 0.46 | 0.937 ± 0.014 | 0.857 | 1.09 ± 0.14 |
| O=C1OC(CN2CCOCC2)CN1/N=C/c1ccc([N+](=O)[O-])o1 (stereo not drawn) [Furaltadone hydrochloride] | 0.859 ± 0.33 | 1.1 ± 0.021 | 0.75 | 0.995 ± 0.015 |
| Clc1ccc(Cn2c(CN3CCCC3)nc3ccccc32)cc1 [Clemizole hydrochloride] | 1.13 ± 0.35 | 1.03 ± 0.036 | 0.545 | 1.02 ± 0.08 |
| CN(N=O)C(=O)N[C@@H](C=O)[C@@H](O)[C@H](O)[C@H](O)CO [Streptozotocin] | 0.671 ± 0.14 | 1.06 ± 0.047 | 1 | 1.01 ± 0.025 |
| CN1CCC(OC(c2ccccc2)c2ccccc2)CC1 [Diphenylpyraline hydrochloride] | 1.02 ± 0.24 | 1.07 ± 0.053 | 1 | 0.963 ± 0.035 |
| NS(=O)(=O)c1cc(Cl)c(Cl)c(S(N)(=O)=O)c1 [Dichlorphenamide] | 0.91 ± 0.4 | 1.15 ± 0.06 | 0.727 | 0.941 ± 0.041 |
| Nc1nc(/C(=C/CC(=O)O)C(=O)N[C@@H]2C(=O)N3C(C(=O)O)=CCS[C@H]23)cs1 [Ceftibuten] | 0.515 ± 0.17 | 1.016 ± 0.0039 | 1 | 0.963 ± 0.019 |
| CN(C)CCN(Cc1ccc(Cl)cc1)c1ccccn1 [Chloropyramine hydrochloride] | 0.981 ± 0.57 | 1.07 ± 0.064 | 0.917 | 0.964 ± 0.016 |

| Compound | glomerular separation [1] | glomerular width [2] | fraction of imaged embryos annotated as normal kidney [3] | pronephric angle neck segment [4] |
| --- | --- | --- | --- | --- |
| COc1cc2nc(N3CCN(C(=O)C4COc5ccccc5O4)CC3)nc(N)c2cc1OC (stereo not drawn) [Doxazosin mesylate] | 0.958 ± 0.6 | 0.965 ± 0.026 | 1 | 1.007 ± 0.003 |
| CN1C(=O)CC(c2ccccc2)C1=O (stereo not drawn) [Phensuximide] | 0.924 ± 0.43 | 0.9434 ± 0.0058 | 0.889 | 0.997 ± 0.013 |
| CCCC1O[C@@H]2C[C@H]3[C@@H]4CCC5=CC(=O)C=C[C@]5(C)[C@H]4[C@@H](O)C[C@]3(C)[C@]2(C(=O)CO)O1 (stereo partly drawn) [Budesonide] | 0.957 ± 0.24 | 1.29 ± 0.049 | 0.833 | 1.04 ± 0.12 |
| CCOc1ccc2ccccc2c1C(=O)N[C@@H]1C(=O)N2[C@@H]1SC(C)(C)[C@@H]2C(=O)O [Nafcillin sodium salt monohydrate] | 0.868 ± 0.32 | 0.941 ± 0.019 | 0.833 | 1.041 ± 0.0022 |
| CN(Cc1cc(Br)cc(Br)c1N)C1CCCCC1 [Bromhexine hydrochloride] | 0.612 ± 0.2 | 0.984 ± 0.067 | 1 | 1 ± 0.026 |
| CCOc1cc(CC(=O)N[C@@H](CC(C)C)c2ccccc2N2CCCCC2)ccc1C(=O)O [Repaglinide] | 1.44 ± 0.91 | 0.943 ± 0.028 | 0.75 | 1.06 ± 0.036 |
| COC(=O)[C@@H]1[C@H]2C[C@H]3c4[nH]c5ccccc5c4CCN3C[C@@H]2CC[C@@H]1O [Yohimbine hydrochloride] | 1.24 ± 0.41 | 1.08 ± 0.069 | 0.727 | 0.985 ± 0.082 |
| Cc1ccc(NC(=O)c2ccc(CN3CCN(C)CC3)cc2)cc1Nc1nccc(-c2cccnc2)n1 [Imatinib] | 1.09 ± 0.42 | 0.9892 ± 0.0063 | 1 | 1.01 ± 0.018 |
| N[C@@H](C(=O)N[C@@H]1C(=O)N2C(C(=O)O)=C(Cl)CS[C@H]12)c1ccccc1 [Cefaclor hydrate] | 1 ± 0.21 | 0.95 ± 0.093 | 0.833 | 1.01 ± 0.028 |
| N=C(N)N/N=C/c1c(Cl)cccc1Cl [Guanabenz acetate] | 1.12 ± 0.47 | 1.072 ± 0.01 | 1 | 0.9461 ± 0.00069 |
| CCc1ccc(CCOc2ccc(CC3SC(=O)NC3=O)cc2)nc1 (stereo not drawn) [Pioglitazone] | 1.48 ± 0.83 | 1.03 ± 0.0063 | 0.75 | 1.03 ± 0.018 |
| Clc1ccc(COC(Cn2ccnc2)c2ccc(Cl)cc2Cl)cc1 (stereo not drawn) [Econazole nitrate] | 2.58 ± 1.3 | 0.9791 ± 0.0056 | 0.417 | 1.2 ± 0.0047 |
| CC1=C(C(=O)O)N2C(=O)[C@@H](NC(=O)[C@H](N)c3ccc(O)cc3)[C@H]2SC1 [Cefadroxil] | 1.23 ± 0.49 | 1.08 ± 0.042 | 0.833 | 0.923 ± 0.049 |
| CCN(CC)CCOC(=O)C1(c2ccc([N+](=O)[O-])cc2)CCCC1 [Nitrocaramiphen hydrochloride] | 0.899 ± 0.43 | 0.971 ± 0.037 | 0.909 | 0.984 ± 0.075 |
| CC(=O)O[C@H]1C[C@@]2(C)[C@@H](C[C@@H](O)[C@H]3[C@@]4(C)CC[C@@H](O)[C@@H](C)[C@@H]4CC[C@@]32C)/C1=C(\CCC=C(C)C)C(=O)O [Fusidic acid sodium salt] | 0.853 ± 0.16 | 1.06 ± 0.025 | 1 | 1.02 ± 0.014 |
| CC(=O)Oc1cccc2c1C(=O)c1c(OC(C)=O)cc(C(=O)O)cc1C2=O [Diacerein] | 0.691 ± 0.2 | 1.1 ± 0.046 | 0.833 | 1.02 ± 0.021 |
| NCCNCCNCCNCCN [Tetraethylenepentamine pentahydrochloride] | 0.956 ± 0.33 | 1.08 ± 0.041 | 0.75 | 1.02 ± 0.049 |
| CCN1C(=O)NC(c2ccccc2)C1=O (stereo not drawn) [Ethotoin] | 0.796 ± 0.17 | 0.998 ± 0.037 | 0.917 | 0.942 ± 0.014 |
